Assay results taken from PubChem BioAssay (NCATS).
Inconclusive results are not listed. Active and inactive are the calls of the source. The call rests on the fitted dose curve; in most records, active means well fitted curve in the direction sought with a large enough effect; inconclusive means small, poorly fitted or top-dose-only effect, or another doubt; inactive means no such curve, though single readings can be large; an effect the other way counts as inactive or inconclusive.

Experiments:
[1] = Cell Viability - LYMP2-004 (AID 966); further: nearly all actives have a fitted effect of over 65% in size
In short: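 Human lymphoblastoid cells (2500/well) in complete medium were treated with compounds for 24 hr at 37 C, then intracellular ATP was measured by CellTiter-Glo luminescence. AC50 values came from Hill-equation fits of concentration-response data.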

[2] = Cell Viability - LYMP2-005 (AID 967); further: series mostly up to about 92 µM
In short: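 Acute cytotoxicity is scored as a concentration-dependent drop in intracellular ATP in human lymphoblastoid LYMP2-005 cells after 24 h compound treatment. ATP is quantified by luciferase luminescence, and AC50 is derived by Hill-equation modelling.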

[3] = Cell Viability - LYMP2-009 (AID 968); further: series mostly up to about 92 µM; nearly all actives have a fitted effect of over 55% in size
Description: NIH Chemical Genomics Center [NCGC]
NIH Molecular Libraries Screening Centers Network [MLSCN]
National Institutes of Environmental Health Sciences [NIEHS]
National Toxicology Program [NTP]
We have developed a 1536-well cell-based assay for quantitative high throughput screening (qHTS) against a number of cell lines to determine in vitro cytotoxicity of small molecules. This particular assay uses a human lymphoblastoid cell line (LYMP2-009) purchased from Coriell Institute for Medical Research.
NCGC Assay Protocol Summary:
The CellTiter-Glo luminescent cell viability assay (Promega) is a homogeneous method to measure the number of viable cells in culture. The end point readout of this assay is based on quantitation of intracellular ATP, an indicator of metabolic activity, using the luciferase reaction. Luciferase catalyzes the oxidation of beetle Luciferin to oxyluciferin and light in the presence of ATP. The luminescent signal is proportional to amount of ATP present.
Using the CellTiter-Glo luminescent cell viability assay, the amount of cellular ATP was measured in the lymphoblastoid cell line with complete culture medium following compound treatment for 24 hours. The assay was performed in opaque white Kalypsys 1536-well plates. In the screen, tetraoctylammonium bromide was used as positive control. Library compounds were measured for their ability to cause acute toxicity in the cell line, as reflected by a decrease in intracellular ATP levels, in a concentration-dependent manner. […] AC50 values were determined from concentration-response data modeled with the standard Hill equation.
qHTS protocol for CellTiter Glo lymphoblastoid cellular assay
[Step] [Parameter] [Value] [Description]
1. Reagent; 5 uL; 2500 lymphoblastoid cells/well
2. Time; 5 hr; 37 C incubation
4. Controls; 23 nL; Tetraoctylammonium bromide 6.4pM to 92 uM
5. Time; 24 hr; 37 C incubation
6. Reagent; 5 uL; CellTiter Glo reagent […]
8. Detection; Luminescence; Viewlux plate reader
Keywords: cell viability, cytotoxicity, lymphoblastoid cell line, luminescence, NTPHTS, NTPHTS_NCGC, NIEHS, DSSTox, MLSMR, MLSCN, NIH Roadmap, qHTS, NCGC

[4] = Cell Viability - LYMP2-011 (AID 969); further: nearly all actives have a fitted effect of over 60% in size
In short: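 Human lymphoblastoid cells (2500/well) were plated in complete medium, preincubated 5 hr at 37 C, then exposed to compounds for 24 hr at 37 C. Intracellular ATP was read by CellTiter-Glo luminescence, and AC50 came from Hill-equation concentration-response fits.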

[5] = Cell Viability - LYMP2-013 (AID 970); further: series mostly up to about 92 µM; nearly all actives have a fitted effect of over 55% in size
In short: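 Human lymphoblastoid cells, 2500/well, were preincubated 5 hr at 37 C, then treated with compounds for 24 hr at 37 C in complete medium. Intracellular ATP was read by CellTiter-Glo luminescence; AC50 from Hill-equation fits of concentration-response data.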

[6] = Cell Viability - LYMP2-015 (AID 971); further: nearly all actives have a fitted effect of over 55% in size
In short: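 Human lymphoblastoid cells (2500/well) in complete medium were preincubated 5 hr at 37 C, then compound-treated 24 hr at 37 C. Intracellular ATP was read by CellTiter-Glo luminescence after 30 min at room temperature; AC50 came from Hill-equation concentration-response fits.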

[7] = Cell Viability - LYMP2-017 (AID 972); further: series mostly up to about 92 µM; nearly all actives have a fitted effect of over 55% in size
In short: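 Human lymphoblastoid cells (2500/well) were seeded in complete medium, held 5 hr at 37 C, then exposed to compounds for 24 hr at 37 C. Intracellular ATP was read by CellTiter-Glo luminescence after 30 min at room temperature, with AC50 values from Hill-equation fits.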

[8] = Cell Viability - LYMP2-021 (AID 974)
In short: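 Human lymphoblastoid cells (2500/well) were preincubated 5 hr at 37 C, then exposed to compounds for 24 hr at 37 C in complete medium. Intracellular ATP was read by CellTiter-Glo luminescence; AC50 came from Hill-equation fits of concentration-response data.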

[9] = Cell Viability - LYMP2-023 (AID 975)
In short: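 Human lymphoblastoid cells (2500/well) were preincubated 5 hr at 37 C, then exposed to compounds for 24 hr at 37 C in complete medium. Cellular ATP was read by CellTiter-Glo luminescence, and AC50 came from Hill-equation fits.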

[10] = Cell Viability - LYMP2-025 (AID 976); further: series mostly up to about 92 µM
In short: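 Human lymphoblastoid LYMP2-025 cells (2500/well) were pre-incubated 5 hr at 37 C, then treated with compounds for 24 hr at 37 C in complete medium. Viability was read as intracellular ATP by CellTiter-Glo luminescence; AC50 from Hill fits.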

[11] = Cell Viability - LYMP2-002 (AID 977);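 further: series mostly up to about 92 µM; compound exposure lasted 24 h at 37 °C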
In short: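 Cytotoxicity is scored as concentration-dependent loss of cellular ATP in a human lymphoblastoid line after 24 hr compound treatment at 37 C. AC50 is obtained by modelling concentration-response data with the Hill equation.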

[12] = Cell Viability - LYMP2-006 (AID 978); further: series mostly up to about 92 µM; nearly all actives have a fitted effect of over 60% in size
In short: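 Cells are seeded at 2500 per well and rested 5 hr at 37 C. Compounds are added across a concentration series for 24 hr at 37 C, after which ATP is quantified by luciferase luminescence.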

[13] = Cell Viability - LYMP2-007 (AID 979);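 further: cells exposed to compound for 24 h before reading; nearly all actives have a fitted effect of over 60% in size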
In short: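 Human lymphoblastoid cells (2500/well) were plated in complete medium, incubated 5 hr at 37 C, then exposed to compounds for 24 hr at 37 C. Intracellular ATP was read by CellTiter-Glo luminescence after 30 min at room temperature; AC50 from Hill fits.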

[14] = Cell Viability - LYMP2-008 (AID 980); further: nearly all actives have a fitted effect of over 60% in size
In short: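 Human lymphoblastoid cells (2500/well) were plated, held 5 hr at 37 C, then exposed to compounds for 24 hr at 37 C in complete medium. Intracellular ATP was read by CellTiter-Glo luminescence; AC50 from Hill-fitted concentration-response.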

[15] = Cell Viability - LYMP2-010 (AID 981); further: nearly all actives have a fitted effect of over 55% in size
In short: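 Human lymphoblastoid LYMP2-010 cells (2500/well) were preincubated 5 hr at 37 C, then exposed to compounds for 24 hr at 37 C in complete medium. Intracellular ATP was measured by CellTiter-Glo luminescence after 30 min at room temperature; AC50 from Hill-fitted concentration-response.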

[16] = Cell Viability - LYMP2-012 (AID 982)
[17] = Cell Viability - LYMP2-014 (AID 983); further: series mostly up to about 92 µM; nearly all actives have a fitted effect of over 50% in size
In short: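 Human lymphoblastoid cells (2500/well) were pre-incubated 5 hr at 37 C, then exposed to compounds in complete medium for 24 hr at 37 C. Intracellular ATP was read by CellTiter-Glo luminescence after 30 min at room temperature; AC50 from Hill fits.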

[18] = Cell Viability - LYMP2-016 (AID 984); further: nearly all actives have a fitted effect of over 55% in size
In short: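 Cells were seeded at 2500 per well and rested 5 hr before a 24 hr compound exposure at 37 C. Viability was then gauged as cellular ATP by luciferase luminescence, with AC50 values fitted to the Hill equation.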

[19] = Cell Viability - LYMP2-018 (AID 985); further: nearly all actives have a fitted effect of over 50% in size
In short: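 Human lymphoblastoid cells (2500/well) were pre-incubated 5 hr at 37 C, then exposed to compounds for 24 hr at 37 C in complete medium. Viability was read as intracellular ATP by CellTiter-Glo luminescence; AC50 values came from Hill-equation fits.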

Measured: outcome

C[C@@H]1[C@H](O)[C@@H](C)/C=C/C=C/C=C/C=C/C=C/C=C/C=C/[C@H](O[C@@H]2O[C@H](C)[C@@H](O)[C@H](N)[C@@H]2O)C[C@@H]2O[C@](O)(C[C@@H](O)C[C@@H](O)[C@H](O)CC[C@@H](O)C[C@@H](O)CC(=O)O[C@H]1C)C[C@H](O)[C@H]2C(=O)O
inactive: [1] | [2] | [3] | [4] | [5] | [6] | [7] | [8] | [9] | [10] | [11] | [12] | [13] | [14] | [15] | [16] | [17] | [18] | [19]
